Tb PYK inh: blocks Trypanosoma brucei pyruvate kinase. Q57TT1. TbPYK enzyme, Kinase-Glo Plus ATP luminescence, 45 min. Potency, µM (doses to about 76.8 µM), for the others: at the highest dose activity, negative = inhibition, actives largely listed as inhibitors. 410,000 tested, 0.12% active. AID 624173; further: nearly all actives have a fitted effect of over 50% in size
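Luminescence from Kinase-Glo Plus, added after a 45-minute room-temperature reaction, served as the end-point read-out. The enzyme and substrate were preincubated with compound before ADP (130 uM final) initiated turnover. Concentration-effect curves came from normalized qHTS data.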
Sm TGR inh: blocks Schistosoma mansoni thioredoxin glutathione reductase; Q962Y6; purified TGR, DTNB reduction, TNB absorbance 405 nm; Potency, µM (highest dose often 114 µM), inactives show top-dose activity change, negative = inhibition, usual class: inhibitors; 360,000 tested, 3% active; AID 485364; further: nearly all actives have a fitted effect of over 60% in size
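TGR 20 nM + NADPH 100 uM (dispensed conc.), cpd preinc 15 min RT; start with NADPH (500 uM addition) then DTNB (15 mM addition). Kinetic TNB absorbance, 405 nm filter. Four-parameter Hill fit across titration.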
LmPK inh: LmPK (Leishmania mexicana) enzyme inhibition. AID 1721. Q27686. 290,000 tested, 0.37% active. Potency, µM (top dose mostly 57.5 µM), inactives show at the highest dose activity change, negative = inhibition, usual class: inhibitors. purified LmPK, Kinase-Glo ATP luminescence, 1 h
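qHTS format; LmPK 0.1 nM; substrates PEP 0.5 mM and ADP 0.1 mM. One-hour room-temperature incubation, then coupled luciferase luminescence; 0.5 nM enzyme wells mark activation.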
FBPA Giardia inh: inhibitors of Giardia lamblia fructose-1,6-bisphosphate aldolase. A8B2U2. purified Giardia FBPA. Potency, µM (titrated, usually from 59.6 µM), for the others: at the highest dose activity, negative = inhibition, most hits filed as inhibitors. 290,000 tested, 0.71% active. AID 2451; further: nearly all actives have a fitted effect of over 55% in size
Target sequence (A8B2U2 whole entry, looked up): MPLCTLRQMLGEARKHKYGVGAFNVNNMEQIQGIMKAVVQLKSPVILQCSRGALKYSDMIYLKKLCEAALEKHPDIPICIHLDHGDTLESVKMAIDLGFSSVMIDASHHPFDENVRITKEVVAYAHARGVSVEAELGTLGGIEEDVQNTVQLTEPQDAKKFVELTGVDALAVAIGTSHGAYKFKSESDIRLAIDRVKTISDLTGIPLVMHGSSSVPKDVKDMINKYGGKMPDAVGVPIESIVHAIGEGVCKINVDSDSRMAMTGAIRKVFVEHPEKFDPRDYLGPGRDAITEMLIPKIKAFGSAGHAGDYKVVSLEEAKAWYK
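Giardia FBPA (40 nM reagent) was preincubated 10 min at RT with compound (up to 57.5 uM final), then substrate plus GAPDH/TPI/NAD/arsenate coupling system with diaphorase/resazurin was added; resorufin fluorescence (525/598 nm) was read after 20 min.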
RE007 growth inh: less growth of the S. pombe RE007 Vpr strain; 360,000 tested, 0.21% active; S. pombe RE007 Vpr strain, BacTiter-Glo ATP luminescence, 24 h; Potency, µM (series often up to 92.2 µM), without a hit: top-dose activity change, negative = less growth, usual class: inhibitors; active means well fitted falling curve with a large enough effect; inconclusive means small, poorly fitted or top-dose-only effect; inactive means no such curve, though single readings can be large or run the other way; further: nearly all actives have a fitted effect of over 50% in size
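Fission yeast RE007 carrying one integrated HIV-1 vpr copy, seeded at OD 0.01 in PMG+AL medium with 23 nL pinned compound. Grown 24 h at 30 degrees; viability read by BacTiter-Glo luminescence after 5 min.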
* = called active by the depositor; ? = inconclusive; . = no result given. Hits are enriched below; roughly 3.3% of the tested compounds scored in any of these assays. Unless noted, the call rests on the fitted dose curve; in most records, active means well fitted curve in the direction sought with a large enough effect; inconclusive means small, poorly fitted or top-dose-only effect, or another doubt; inactive means no such curve, though single readings can be large; an effect the other way counts as inactive or inconclusive. On the % scale 0 is the no-effect control and ±100 the full control effect; potency means the concentration at half of the fitted maximal effect.

SMILES	Tb PYK inh	Sm TGR inh	LmPK inh	FBPA Giardia inh	RE007 growth inh
O=c1c2ccccc2c(-c2cccc(C(F)(F)F)c2)nn1-c1ccccc1	4.0%	-5.9%	9.2%	-10.2%	-0.9%
O=C(CSc1ccccn1)Nc1ccc2c(c1)OCCO2	4.6%	1.9%	-4.0%	-7.0%	0.5%
CCC(=NCCN1CCOCC1)c1c(O)n(-c2ccccc2C)c(=O)[nH]c1=O	-14.4%	28.2µM*	-0.8%	-10.2%	1.7%
O=C1CCCc2c1cc(C(=O)NC1CCSC1=O)c(=O)n2-c1ccccc1 (stereo unspecified)	-8.4%	35.5µM*	-9.5%	-24.9%	11.3%
COCCn1c(C)cc(O)c(C(c2ccccc2)N2CCC(C)CC2)c1=O (stereo unspecified)	2.1%	22.4µM*	.	.	.
COc1ccccc1/C=C/C(=O)OCC(=O)Nc1ccccc1Sc1ccccc1	-4.8%	4.8%	1.4%	2.9%	-0.4%
COc1ccccc1C(CNC(=O)c1oc2ccccc2c1C)N1CCCC1 (stereo unspecified)	-4.9%	31.6µM*	.	.	-11.3%
CN(C)S(=O)(=O)c1cc(NC(=O)CN2CCc3ccccc32)ccc1Cl	-6.6%	44.7µM*	13.4%	-29.1%	2.6%
CCOCc1nnc(NC(=O)c2cc(OC)cc(OC)c2)s1	-14.6%	6.9%	-8.0%	-0.1%	-0.4%
CC1=CC(C)(C)N(C(=O)CSc2nnc(-c3ccc(C)cc3)o2)c2ccc(C)cc21	2.0%	-19.4%	0.3%	-1.5%	34.1%
CCCN1CCC(=O)N([C@H](CSc2ccccc2)CC(C)C)CC1	-3.4%	?	3.2%	1.9%	0.4%
COc1ccc(CCNC(=O)c2sc3nc4n(c(=O)c3c2C)CCCC4)cc1OC	-4.4%	35.5µM*	.	.	.
O=C(Nc1cccc(C(=O)OCc2cc(=O)n3c4c(sc3n2)CCCC4)c1)c1cccc(Cl)c1	-4.1%	-0.3%	.	.	.
Cn1c(/N=C/c2ccc3c(c2)OCO3)nc2ccccc21	-15.4%	6.9%	12.6µM*	-23.7%	-6.3%
CC(/C=C/c1ccccc1)=N\Nc1nc2c(c(=O)[nH]c(=O)n2C)n1CCO	0.3%	14.1µM*	0.5%	-27.3%	7.3%
CCn1c(-c2ccccc2)c[nH]c1=S	?	4.5%	14.1µM*	-6.6%	10.6%
O=C(NC(=S)N(Cc1ccccc1)c1ccccn1)C1CCCCC1	-2.1%	4.7%	-2.8%	-5.1%	-15.6%
CCCn1c(N/N=C\C=C\c2ccccc2)nc2c1c(=O)[nH]c(=O)n2C	3.5%	?	0.5%	-6.6%	8.1%
CCCCn1c(NS(=O)(=O)c2ccc(C)cc2)c(S(=O)(=O)c2ccccc2)c2nc3ccccc3nc21	0.1%	-3.9%	4.8%	?	29.9%
Cc1cc(NC(=O)/C=C/c2ccco2)ccc1NC(=O)c1ccccc1	-2.9%	10µM*	3.2%	1.5%	9.0%
COc1ccccc1-n1nc(C)c(-c2ccccc2)c1N	1.4%	44.0%	0.1%	3.4%	44.2%
NC(=O)c1ccccc1N/C=C/C(=O)c1ccc(Cl)cc1Cl	-14.3%	0.9%	15.8µM*	1.9%	-18.6%
Cc1cc(C)nc(/N=C(\N)N2CCCCC2)n1	-2.5%	44.7µM*	0.4%	3.2%	-15.2%
Cc1ccc(Nc2nc(-c3ccc(S(=O)(=O)N4CCOCC4)cc3)cs2)cc1Cl	-8.3%	7.3%	1.9%	2.3%	0.2%
CCc1ccc(NC2CC(=O)N(CCc3ccc(OC)c(OC)c3)C2=O)cc1 (stereo unspecified)	-21.0%	14.1µM*	-0.3%	0.1%	-10.7%
CNc1ncnc2c1ncn2[C@H]1CN(Cc2ccccc2)C[C@@H](CO)O1	10.2%	.	.	.	2.4%
O=C(NCc1ccco1)C(c1ccncc1)N(CCC1=CCCCC1)C(=O)Cn1nnc2ccccc21 (stereo unspecified)	1.1%	44.7µM*	6.0%	-8.4%	-6.2%
Cc1ccc(-n2c(-c3ccncc3)n[nH]c2=S)cc1	?	14.1%	15.8µM*	-18.5%	29.0%
CS(=O)(=O)N1CCC(C(=O)Nc2ccccc2F)CC1	3.5%	8.7%	-2.5%	1.9%	10.3%
Cc1ccc(-c2ccccc2)n1-c1ccc(C(=O)O)cc1	-4.9%	50.1µM*	-0.9%	16.6%	-28.0%

Screens as filed in PubChem BioAssay.
